Results reported in the supplement of paper PMC6805474.

Legend:
[1] = tested on: Schistosoma mansoni schistosomula (LE); test: XTT viability relative to DMSO control; higher = more viable (less active); conditions: 72 h; 10 µM
Experimental: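 XTT/PMS was then added for a further 24 h (72 h total) and A450 was read. % viability = (sample - heat-killed control)/(DMSO control - heat-killed control) x 100, from duplicate wells in two independent experiments.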

[2] = tested on: Schistosoma mansoni schistosomula (NMRI); test: phenotypic severity score (0-4); higher = more antischistosomal effect, active = 2 or more; conditions: 10 µM
[3] = tested on: Schistosoma mansoni schistosomula (Liberian); test: drug effect (1 - score/DMSO control score) (fraction); higher = more antischistosomal effect, active = 0.5 or more; extreme values may be limits of the assay; conditions: 10 µM
How it was run: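 A plate was valid only if its 0.1% DMSO wells averaged a score of at least 2. Those wells ran beside duplicate wells in which 50 Liberian-strain Schistosoma mansoni schistosomula each, transformed mechanically from cercariae and pre-incubated at least 12 h, met 10 µM compound in Medium 199 with 5% FCS at 37 °C, 5% CO2. Scoring was visual at 10× at 24, 48 and 72 h, from 3 (normal) to 0 (dead) in quarter-point steps. Drug effect was derived from the mean test-well score against the mean DMSO-well score, with negatives set to zero.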
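For phenotypic severity score (0-4) in this document: visual microscopic scoring of shape, motility and density changes versus 0.5% DMSO solvent controls, one point per descriptor, degeneracy or death scored 4, mean of duplicate wells.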

| SMILES | XTT viability [1] | phenotypic severity score ([2]; 24 h) | phenotypic severity score ([2]; 48 h) | phenotypic severity score ([2]; 72 h) | drug effect ([3]; 24 h) | drug effect ([3]; 48 h) | drug effect ([3]; 72 h) |
| --- | --- | --- | --- | --- | --- | --- | --- |
| Cc1ccc(Oc2ccc(NC(=O)CNc3ccccc3N3CCCC3=O)cc2)cc1 | 77% | 2 (active) | 2 (active) | 0 (inactive) | 0.2 (inactive) | 0.333 (inactive) | 0.556 (active) |
| COc1ccc(C2=NCCN2)cc1-c1cn(-c2cccc(C3=NCCN3)c2)nn1 | 85.9% | 0 (inactive) | 0 (inactive) | 0 (inactive) | 0.1 (inactive) | 0.111 (inactive) | 0.25 (inactive) |
| Cc1ccc2nc(Cl)c(CNCc3cccs3)cc2c1 | 83.2% | 0 (inactive) | 0 (inactive) | 0 (inactive) | 0.182 (inactive) | 0.2 (inactive) | 0.0727 (inactive) |
| N#Cc1nc(-c2ccccc2)oc1S(=O)(=O)c1ccc(Cl)cc1 | -7.61% | 0 (inactive) | 0 (inactive) | 1 (inactive) | 1 (active) | 1 (active) | 1 (active) |
| O=C(COc1cccc(F)c1)Nc1nc(-c2ccccn2)cs1 | 68.1% | 0 (inactive) | 0 (inactive) | 0 (inactive) | 0.0909 (inactive) | 0.1 (inactive) | 0.127 (inactive) |
| CNC(=O)c1nn(C)c2c1C(C)(C)Cc1cnc(Nc3ccc(N4CCN(C)CC4)cc3)nc1-2 | 157% | 3 (active) | 4 (active) | 4 (active) | 0.364 (inactive) | 0.8 (active) | 0.891 (active) |
| O=C(Nc1ccc2c(c1)B(O)OC2)c1ccccc1C(F)(F)F | 71.1% | 0 (inactive) | 0 (inactive) | 0 (inactive) | 0.1 (inactive) | 0.0556 (inactive) | 0.167 (inactive) |
| COc1cccc(OCC(=O)c2ccc(Br)cc2)c1 | 101% | 0 (inactive) | 0 (inactive) | 0 (inactive) | 0.182 (inactive) | 0.2 (inactive) | 0.127 (inactive) |
| CCCCN(CCCC)c1c(C#N)cc(S(=O)(=O)Nc2ccccc2)cc1C#N | 40.5% | 0 (inactive) | 0 (inactive) | 0 (inactive) | 0.15 (inactive) | 0.135 (inactive) | 0.273 (inactive) |
| CC(Oc1cccc(Cl)c1)C(=O)Nc1ccc2oc(-c3ccncc3)nc2c1 (centres undefined) | 109% | 1 (inactive) | 0 (inactive) | 0 (inactive) | 0.318 (inactive) | 0.45 (inactive) | 0.564 (active) |
| CCOC(=O)c1noc(N)c1-c1ccccc1 | 94.1% | 0 (inactive) | 0 (inactive) | 0 (inactive) | 0.05 (inactive) | 0.0811 (inactive) | 0.0909 (inactive) |
| CC[C@H](CO)NCCN[C@H](CC)CO | 78.3% | 0 (inactive) | 0 (inactive) | 0 (inactive) | 0.15 (inactive) | 0.135 (inactive) | 0.278 (inactive) |
| O=C(NCCc1c[nH]c2ccccc12)c1cc2ccccc2oc1=O | 91.2% | 1 (inactive) | 0 (inactive) | 0 (inactive) | 0.182 (inactive) | 0.4 (inactive) | 0.455 (inactive) |
| CCC(=O)Nc1ccccc1C(=O)Nc1ccccn1 | 87.3% | 1 (inactive) | 0 (inactive) | 0 (inactive) | 0.136 (inactive) | 0.3 (inactive) | 0.236 (inactive) |
| Cc1ccc2cc(C3NC(=O)c4ccccc4N3)c(Cl)nc2c1 (centres undefined) | 99% | 0 (inactive) | 0 (inactive) | 1 (inactive) | 0.05 (inactive) | 0.0811 (inactive) | 0.111 (inactive) |
| COc1ccc(-c2nc(-c3cccc(NC(=O)Cc4ccc(F)cc4)c3)no2)cc1OC | 137% | 0 (inactive) | 0 (inactive) | 1 (inactive) | 0.182 (inactive) | 0.2 (inactive) | 0.182 (inactive) |
| CCOC(=O)c1c(NC(=O)c2c(F)c(F)c(F)c(F)c2F)sc(C(N)=O)c1C | -3.42% | 4 (active) | 4 (active) | 4 (active) | 1 (active) | 1 (active) | 1 (active) |
| Cc1cc(Cl)ccc1NC(=O)CCc1ccc(S(=O)(=O)NCC(C)C)cc1 | 107% | 0 (inactive) | 0 (inactive) | 0 (inactive) | 0.2 (inactive) | 0.278 (inactive) | 0.375 (inactive) |
| c1ccc(Oc2ccc(-c3cc(N4CCOCC4)[nH]n3)cc2)cc1 | 112% | 0 (inactive) | 0 (inactive) | 0 (inactive) | 0.15 (inactive) | 0.297 (inactive) | 0.152 (inactive) |
| COC(=O)Nc1nc2cc(C(=O)c3ccccc3)ccc2[nH]1 | 71.1% | 0 (inactive) | 0 (inactive) | 0 (inactive) | 0.15 (inactive) | 0.189 (inactive) | 0.278 (inactive) |
| CN1CCN(CCCOc2ncc(Nc3ncc(-c4ccc(C(F)(F)F)c(F)c4)nc3C(N)=O)cn2)CC1 | 5.2% | 3 (active) | 3 (active) | 3 (active) | 1 (active) | 1 (active) | 1 (active) |

| SMILES | XTT viability [1] | phenotypic severity score ([2]; 24 h) | phenotypic severity score ([2]; 48 h) | phenotypic severity score ([2]; 72 h) | drug effect ([3]; 24 h) | drug effect ([3]; 48 h) | drug effect ([3]; 72 h) |
| --- | --- | --- | --- | --- | --- | --- | --- |
| Oc1c(I)cc(I)c2cccnc12 | 6.58% | 2 (active) | 1 (inactive) | 2 (active) | 0.1 (inactive) | 0.135 (inactive) | 0.333 (inactive) |
| Cc1cc(OCC(=O)NCc2ccccc2)c2cc(Br)ccc2n1 | 111% | 0 (inactive) | 0 (inactive) | 0 (inactive) | 0.1 (inactive) | 0.0556 (inactive) | 0.0625 (inactive) |
| Cc1nnc(NCc2cccc(Cl)c2)c2ccccc12 | 102% | 0 (inactive) | 0 (inactive) | 0 (inactive) | < 0 (inactive) | 0.25 (inactive) | 0.127 (inactive) |
| COc1cccc(-n2nnnc2S(C)(=O)=O)c1 | -0.214% | 4 (active) | 4 (active) | 4 (active) | 1 (active) | 1 (active) | 1 (active) |
| COc1ccc(-c2cnc3cnc(-c4cccc(OC(C)C)c4)cn23)cc1 | 39% | 2 (active) | 4 (active) | 4 (active) | 0.0455 (inactive) | < 0 (inactive) | 0.105 (inactive) |
| Cc1nc(-c2ccccn2)nc(N(C)CCc2ccccc2)c1Cl | 20.7% | 1 (inactive) | 4 (active) | 4 (active) | < 0 (inactive) | 0.189 (inactive) | 0.697 (active) |
| O=C(Nc1nc(-c2ccccn2)cs1)c1cncn1-c1ccccc1 | 68.7% | 0 (inactive) | 0 (inactive) | 0 (inactive) | 0.0909 (inactive) | 0.15 (inactive) | 0.236 (inactive) |
| NCCC(O)C(=O)N[C@@H]1C[C@H](N)[C@@H](OC2O[C@H](CN)[C@@H](O)[C@H](O)[C@H]2O)[C@H](O)C1OC1O[C@H](CO)[C@@H](O)[C@H](N)[C@H]1O (some centres undefined) | 93.8% | 0 (inactive) | 0 (inactive) | 0 (inactive) | < 0 (inactive) | 0.0625 (inactive) | < 0 (inactive) |
| CCc1nc2ccccc2n1CC(O)COc1cc(C)ccc1Cl (centres undefined) | 106% | 0 (inactive) | 0 (inactive) | 0 (inactive) | 0.0909 (inactive) | 0.25 (inactive) | 0.236 (inactive) |
| Cc1ncc(-c2ccnc(Nc3ccc(S(C)(=O)=O)cc3)n2)n1C(C)C | 66.9% | 0 (inactive) | 0 (inactive) | 0 (inactive) | 0.15 (inactive) | 0.135 (inactive) | 0.167 (inactive) |
| CC(=O)NCC1CN(c2ccc(-c3ccc(CO)cc3)c(F)c2)C(=O)O1 (centres undefined) | 138% | 0 (inactive) | 1 (inactive) | 0 (inactive) | 0.1 (inactive) | 0.111 (inactive) | 0.0625 (inactive) |
| CC(C)(C)CN1C(=O)C(c2ccccc2)(c2ccccc2)N=C1N | 88.6% | 0 (inactive) | 0 (inactive) | 0 (inactive) | 0.1 (inactive) | 0.135 (inactive) | 0.273 (inactive) |
| COc1ccc(CCN2CCC(NCc3cccc(N(C)C)c3)CC2)cc1 | 98.6% | 0 (inactive) | 0 (inactive) | 0 (inactive) | < 0 (inactive) | 0.027 (inactive) | 0.0303 (inactive) |
| O=C(Nc1c(O)cccc1-c1nc2c(C(=O)O)cccc2o1)c1cc(-c2ccccc2)on1 | 80.2% | 0 (inactive) | 0 (inactive) | 0 (inactive) | 0.05 (inactive) | 0.027 (inactive) | 0.0303 (inactive) |
| Cc1cc(C)n2nc(C(=O)Nc3cc(C(F)(F)F)ccc3N3CCOCC3)nc2n1 | 73.3% | 0 (inactive) | 0 (inactive) | 0 (inactive) | 0.05 (inactive) | 0.135 (inactive) | 0.222 (inactive) |
| O=C(NC1CCCCC1)N1CCN(Cc2ccc3c(c2)OCO3)CC1 | 88.6% | 0 (inactive) | 0 (inactive) | 0 (inactive) | 0.0455 (inactive) | 0.2 (inactive) | 0.127 (inactive) |
| Nc1nccc2ccc(Oc3ccncc3)cc12 | 152% | 0 (inactive) | 0 (inactive) | 0 (inactive) | 0.1 (inactive) | 0.222 (inactive) | 0.375 (inactive) |
| O=C(CN1CCOCC1)Nc1ccc2ncnc(Nc3ccc(OCc4cccc(F)c4)c(Cl)c3)c2c1 | 125% | 0 (inactive) | 0 (inactive) | 0 (inactive) | 0.3 (inactive) | 0.25 (inactive) | 0.222 (inactive) |
| N#Cc1ccc(-c2ccc(OCC(N)=O)cc2)cc1 | 73.9% | 0 (inactive) | 1 (inactive) | 0 (inactive) | 0.182 (inactive) | 0.2 (inactive) | 0.127 (inactive) |
| O=C(NCc1nnc2n1CCCCC2)c1ccc(-c2ccc(F)cc2)o1 | 97.1% | 1 (inactive) | 0 (inactive) | 0 (inactive) | 0.136 (inactive) | 0.15 (inactive) | 0.182 (inactive) |
| CO[C@@H](C(=O)N1Cc2[nH]nc(NC(=O)c3ccc(N4CCN(C)CC4)cc3)c2C1)c1ccccc1 | 97.4% | 0 (inactive) | 0 (inactive) | 0 (inactive) | 0.15 (inactive) | 0.243 (inactive) | 0.278 (inactive) |
